Results on three compounds are retold here after PubChem BioAssay (EPA / NIEHS).

Settings in all cases: mRNA level, 48 h; actives raise or lower the signal
Read-out in assay [1]: Cyclin D1 (CCND1), CCND1 (gene 595)
Kind of assay: LTEA_HepaRG_CCND1: Life Technologies and Expression Analysis (LTEA) Assay for Cyclin D1 (CCND1) using HepaRG (AID 2283451).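 For AC50: TaqMan qRT-PCR transcript level normalised to ACTB GAPDH and POLR2A housekeeping genes.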 In short, it runs like this: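 Differentiated human HepaRG cells in serum-free induction medium were exposed 48 h to eight half-log concentrations up to 100 uM in 0.5% DMSO; mRNA quantified by TaqMan qRT-PCR, normalized to ACTB, GAPDH, POLR2A, fitted bidirectionally versus DMSO.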

Read-out in assay [2]: catalase (CAT), CAT (gene 847)
Kind of assay: LTEA_HepaRG_CAT: Life Technologies and Expression Analysis (LTEA) Assay for catalase (CAT) using HepaRG (AID 2283452). An outline of the steps: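 HepaRG cells in serum-free induction medium, 0.5% DMSO vehicle, exposed 48 h in duplicate over 8 half-log concentrations from 100 uM. CAT mRNA measured by qRT-PCR, normalized to ACTB, GAPDH, POLR2A; bidirectional fit versus DMSO.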

Read-out in assay [3]: flavin-containing dimethylaniline monooxygenases 3 (FMO3), FMO3 (gene 2328)
Briefly: LTEA_HepaRG_FMO3: Life Technologies and Expression Analysis (LTEA) Assay for flavin-containing dimethylaniline monooxygenases 3 (FMO3) using HepaRG (AID 2283453). In short, it runs like this: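 Differentiated HepaRG cells in serum-free induction medium, exposed 48 h in duplicate to 8 half-log concentrations up to 100 uM in 0.5% DMSO. FMO3 mRNA by qRT-PCR, normalized to ACTB, GAPDH, POLR2A; bidirectional fit vs DMSO.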

Read-out in assay [4]: Cytochrome P450 (CYP1A1), CYP1A1 (gene 1543)
Kind of assay: LTEA_HepaRG_CYP1A1: Life Technologies and Expression Analysis (LTEA) Assay for Cytochrome P450 (CYP1A1) using HepaRG (AID 2283454). An outline of the steps:
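Differentiated HepaRG cells in serum-free induction medium were exposed in duplicate for 48 h to eight half-log concentrations up to 100 uM in 0.5% DMSO. CYP1A1 mRNA was quantified by TaqMan qRT-PCR, normalized to ACTB, GAPDH and POLR2A.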

Read-out in assay [5]: CFLAR gene, CFLAR (gene 8837)
Kind of assay: LTEA_HepaRG_CFLAR: Life Technologies and Expression Analysis (LTEA) Assay for CFLAR gene using HepaRG (AID 2283455). An outline of the steps: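 Differentiated HepaRG cells in serum-free induction medium were exposed 48 h in duplicate to eight half-log concentrations up to 100 uM in 0.5% DMSO; mRNA measured by TaqMan qRT-PCR, normalized to ACTB, GAPDH, POLR2A; bidirectional fitting versus DMSO.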

Read-out in assay [6]: Forkhead box O1 (FOXO1), FOXO1 (gene 2308)
Kind of assay: LTEA_HepaRG_FOXO1: Life Technologies and Expression Analysis (LTEA) Assay for Forkhead box O1 (FOXO1) using HepaRG (AID 2283456). In short, it runs like this:
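Differentiated HepaRG cells, in serum-free induction medium with 0.5% DMSO, exposed 48 h in duplicate to 8-point half-log series from 100 uM. FOXO1 mRNA measured by TaqMan qRT-PCR, normalized to ACTB, GAPDH, POLR2A; bidirectional fit versus DMSO.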

Read-out in assay [7]: Forkhead box O3 (FOXO3), FOXO3 (gene 2309)
Kind of assay: LTEA_HepaRG_FOXO3: Life Technologies and Expression Analysis (LTEA) Assay for Forkhead box O3 (FOXO3) using HepaRG (AID 2283459). In short, it runs like this: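 Differentiated human HepaRG cells, 48 h post-plating, exposed in duplicate for 48 h in serum-free induction medium; 8-point half-log series from 100 uM in 0.5% DMSO. FOXO3 mRNA by TaqMan qRT-PCR, normalized to ACTB/GAPDH/POLR2A; bidirectional fit versus DMSO.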

Read-out in assay [8]: ABC Transporter (ABCB1), ABCB1 (gene 5243)
Briefly: LTEA_HepaRG_ABCB1: Life Technologies and Expression Analysis (LTEA) Assay for ABC Transporter (ABCB1) using HepaRG (AID 2283460). An outline of the steps: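 HepaRG cells exposed in duplicate for 48 h in serum-free induction medium to eight half-log concentrations up to 100 uM in 0.5% DMSO. ABCB1 mRNA quantified by qRT-PCR, normalised to ACTB, GAPDH and POLR2A; fitted bidirectionally versus DMSO.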

Read-out in assay [9]: growth arrest and DNA damage 45 (GADD45B), GADD45B (gene 4616)
Kind of assay: LTEA_HepaRG_GADD45B: Life Technologies and Expression Analysis (LTEA) Assay for growth arrest and DNA damage 45 (GADD45B) using HepaRG (AID 2283461). In short, it runs like this:
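Differentiated HepaRG cells, plated 48 h then switched to serum-free induction medium, were exposed 48 h in duplicate to eight half-log concentrations from 100 uM in 0.5% DMSO; mRNA quantified by qRT-PCR, normalized to ACTB/GAPDH/POLR2A, bidirectional fit versus DMSO.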

Read-out in assay [10]: ABC Transporter (ABCC3), ABCC3 (gene 8714)
Kind of assay: LTEA_HepaRG_ABCC3: Life Technologies and Expression Analysis (LTEA) Assay for ABC Transporter (ABCC3) using HepaRG (AID 2283462). An outline of the steps: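 HepaRG cells in serum-free induction medium were exposed for 48 h in duplicate to 8-point half-log concentrations topping at 100 uM in 0.5% DMSO. ABCC3 mRNA was measured by qRT-PCR normalized to ACTB, GAPDH and POLR2A, with bidirectional fitting versus DMSO.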

Read-out in assay [11]: ABC Transporter (ABCB11), ABCB11 (gene 8647)
Briefly: LTEA_HepaRG_ABCB11: Life Technologies and Expression Analysis (LTEA) Assay for ABC Transporter (ABCB11) using HepaRG (AID 2283463). An outline of the steps: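 Differentiated human HepaRG cells in serum-free induction medium, dosed in duplicate for 48 h. Eight-point half-log series from 100 uM in 0.5% DMSO; ABCB11 mRNA by qRT-PCR, normalized to ACTB, GAPDH, POLR2A, fitted bidirectionally versus DMSO.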

Read-out in assay [12]: ABC Transporter (ABCC2), ABCC2 (gene 1244)
Kind of assay: LTEA_HepaRG_ABCC2: Life Technologies and Expression Analysis (LTEA) Assay for ABC Transporter (ABCC2) using HepaRG (AID 2283464). An outline of the steps:
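HepaRG cells were plated 48 h, switched to serum-free induction medium, then exposed in duplicate for 48 h to 8 concentrations (top 100 uM, half-log steps, 0.5% DMSO). ABCC2 mRNA was measured by qRT-PCR normalized to ACTB/GAPDH/POLR2A; bidirectional fitting versus DMSO.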

Read-out in assay [13]: Broad substrate specificity ATP-binding cassette transporter ABCG2 (Homo sapiens) (UniProt Q9UNQ0)
Kind of assay: LTEA_HepaRG_ABCG2: Life Technologies and Expression Analysis (LTEA) Assay for ABC Transporter (ABCG2) using HepaRG (AID 2283465). An outline of the steps: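 Differentiated HepaRG cells were exposed for 48 h in serum-free induction medium to 8 half-log concentrations, top 100 uM, in 0.5% DMSO. ABCG2 mRNA was measured by qRT-PCR, normalized to ACTB, GAPDH and POLR2A, with bidirectional fitting versus DMSO.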

Read-out in assay [14]: ATP-citrate lyase (ACLY), ACLY (gene 47)
Briefly: LTEA_HepaRG_ACLY: Life Technologies and Expression Analysis (LTEA) Assay for ATP-citrate lyase (ACLY) using HepaRG (AID 2283466). In short, it runs like this: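 Differentiated HepaRG cells exposed 48 h in serum-free induction medium to eight half-log concentrations up to 100 uM in 0.5% DMSO, duplicates. Transcript measured by Fluidigm TaqMan qRT-PCR, normalized to ACTB, GAPDH, POLR2A; bidirectional fit versus DMSO.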

Read-out in assay [15]: Peroxisomal acyl-coenzyme A oxidase 1 (ACOX1) gene, ACOX1 (gene 51)
Kind of assay: LTEA_HepaRG_ACOX1: Life Technologies and Expression Analysis (LTEA) Assay for Peroxisomal acyl-coenzyme A oxidase 1 (ACOX1) gene using HepaRG (AID 2283467). In short, it runs like this: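 HepaRG cells, plated 48 h then switched to serum-free induction medium, were exposed in duplicate for 48 h to 8-point half-log concentrations up to 100 uM in 0.5% DMSO. ACOX1 mRNA was measured by qRT-PCR, normalized to ACTB/GAPDH/POLR2A, and fitted bidirectionally versus DMSO.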

Read-out in assay [16]: Alkaline Phosphatase, Placental (ALPP) gene, ALPP (gene 250)
Kind of assay: LTEA_HepaRG_ALPP: Life Technologies and Expression Analysis (LTEA) Assay for Alkaline Phosphatase, Placental (ALPP) gene using HepaRG (AID 2283468). An outline of the steps:
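Differentiated human HepaRG cells were plated and cultured 48 h, then exposed in duplicate for 48 h in serum-free induction medium to eight half-log concentrations from 100 uM in 0.5% DMSO. ALPP mRNA was measured by TaqMan qRT-PCR, normalized to ACTB, GAPDH, POLR2A.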

Read-out in assay [17]: Bcl-2 (BAD) gene, BAD (gene 572)
Briefly: LTEA_HepaRG_BAD: Life Technologies and Expression Analysis (LTEA) Assay for Bcl-2 (BAD) gene using HepaRG (AID 2283469). An outline of the steps: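 Differentiated HepaRG cells were exposed in duplicate in 0.5% DMSO for 48 h to eight-point half-log concentrations up to 100 uM. BAD mRNA was measured by Fluidigm TaqMan qRT-PCR, normalized to ACTB, GAPDH and POLR2A, and fitted bidirectionally against DMSO.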

Read-out in assay [18]: Bcl-2 (BAX) gene, BAX (gene 581)
Briefly: LTEA_HepaRG_BAX: Life Technologies and Expression Analysis (LTEA) Assay for Bcl-2 (BAX) gene using HepaRG (AID 2283470). An outline of the steps: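 HepaRG (human liver), 48 h exposure, duplicate wells. 8-pt curve, half-log from 100 uM, 0.5% DMSO. BAX transcript by TaqMan qRT-PCR; ACTB/GAPDH/POLR2A normalization; gain or loss vs DMSO baseline.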

Read-out in assay [19]: growth arrest and DNA damage 45 (GADD45A), GADD45A (gene 1647)
Briefly: LTEA_HepaRG_GADD45A: Life Technologies and Expression Analysis (LTEA) Assay for growth arrest and DNA damage 45 (GADD45A) using HepaRG (AID 2283458). An outline of the steps: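 Cells plated and cultured 48 h, switched to serum-free induction medium, then dosed for 48 h (100 uM top, half-log dilutions, 0.5% DMSO). RNA was isolated and transcript measured by Fluidigm qRT-PCR.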

Calls of active or inactive are those of the source. Rule for the calls: active = hit-call score of the fitted dose curve at least 0.9, where 1 is the maximum; inactive = score below 0.9.

Sequence of Broad substrate specificity ATP-binding cassette transporter ABCG2 (Homo sapiens) (Q9UNQ0 whole entry, looked up): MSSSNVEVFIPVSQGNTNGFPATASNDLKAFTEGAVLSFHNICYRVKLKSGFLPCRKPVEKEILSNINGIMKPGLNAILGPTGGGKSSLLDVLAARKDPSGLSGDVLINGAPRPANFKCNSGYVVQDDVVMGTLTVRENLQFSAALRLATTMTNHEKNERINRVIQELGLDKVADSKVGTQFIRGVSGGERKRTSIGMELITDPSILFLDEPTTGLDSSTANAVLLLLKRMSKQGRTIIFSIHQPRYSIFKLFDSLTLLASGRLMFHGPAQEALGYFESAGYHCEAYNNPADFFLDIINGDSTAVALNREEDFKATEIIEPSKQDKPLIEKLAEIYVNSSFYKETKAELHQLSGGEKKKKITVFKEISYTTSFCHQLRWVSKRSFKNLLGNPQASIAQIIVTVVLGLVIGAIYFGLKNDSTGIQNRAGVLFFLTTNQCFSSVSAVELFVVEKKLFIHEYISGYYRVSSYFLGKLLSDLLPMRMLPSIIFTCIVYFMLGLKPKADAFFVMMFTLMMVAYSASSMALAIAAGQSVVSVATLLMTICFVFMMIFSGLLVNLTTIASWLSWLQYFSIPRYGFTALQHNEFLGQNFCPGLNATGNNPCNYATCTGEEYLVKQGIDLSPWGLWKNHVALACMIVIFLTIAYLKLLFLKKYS

Regarding `c1ccc(C2CO2)cc1` (stereo not drawn), the call in assay [1], in assay [2], in assay [3], in assay [4], in assay [5] and in [6] was inactive. Also, the result in assay [7], in assay [8], in [9], in [10], in [11] and in [12] was inactive. In addition, the outcome in [13], in assay [14], in assay [15], in assay [16], in assay [17] and in assay [18] was inactive.
In general, AC50 refers to the concentration at which the activity in the assay is half-maximal. Consider `O=C(O)C1C2CCC(O2)C1C(=O)O` (stereo not drawn), for which the AC50 in assay [1] was 32.3 µM (active); in assay [3], 56.4 µM (active); in assay [4] it was 82.6 µM (active); in [7], 37.4 µM (active); in [11], 77.9 µM (active); in assay [13], 14.2 µM (active). The AC50 in assay [16] is 20.1 µM (active). The compound was classed as inactive in [2], in assay [5], in assay [6], in assay [19], in assay [9] and in assay [12]. Besides, the compound was classed as inactive in [14], in assay [15], in assay [17] and in [18].
Take `Clc1ccc(Cl)c(Cl)c1`: the compound was classed as inactive in [1], in assay [2], in assay [3], in assay [4], in assay [6] and in [7]. Moreover, the outcome in [9], in assay [10], in assay [12], in assay [13], in [14] and in [15] was inactive. In addition, the result in [17] and in assay [18] was inactive. In addition, the AC50 in assay [5] was 50 µM (active); in [19], 9.92 µM (active); in [11] it was 50 µM (active); in assay [16], 9.92 µM (active).
